Measured values published in PubChem BioAssay (NCI).
About 83,000 compounds went through this panel and 20% of them were active in at least one assay; those are over-represented in the sample as a whole.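 Single-concentration screen, 48 h exposure, 96-well plates. Endpoint: percent growth. Below 10 = active.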 Unmarked numbers belong to inactive results. Calls of active or inactive are those of the source.

test system: HCT-15 colon; assay: NCI-60 one-dose screen, 48 h (100 = growth as untreated, 0 = no growth, -100 = all killed); conditions: 10 µM unless noted

**Q.** Which growth does the source give for `Cn1cc(C(=O)NCCC(=N)N)cc1NC(=O)CN=C(N)N` here?
**A.** 111%

**Q.** How did the growth turn out when `Nc1cccc2c(=S)c3ccccc3[nH]c12` was run?
**A.** 95.4%

**Q.** How did the growth turn out when `CCN1CCN(c2nc3ccccc3c3c(=O)c4cc(F)ccc4sc23)CC1` was run?
**A.** 48.2%

**Q.** How did the growth turn out when `Cc1ccc(N(CSc2ccc(Cl)cc2)CSc2ccc(Cl)cc2)cc1` was run?
**A.** 67.2%

**Q.** Which growth does the source give for `O=C1C(Cl)=C(NCCCN2CCOCC2)C(=O)c2ccccc21` here?
**A.** 79.5%

**Q.** For `O=[N+]([O-])c1ccc(O)c2ncccc12`, which growth is on record?
**A.** 31.5%

**Q.** With `O=C(Nc1ccccc1)Oc1cccc2cccnc12` as the molecule, how does the growth read?
**A.** 74.5%

**Q.** Which growth does the source give for `Cc1ccc(C)c2c1sc1nc3nc4sc5ccccc5n4c(=N)c3c(=O)n12` here?
**A.** 102%

**Q.** Which growth does the source give for `O=C(c1ccccc1)C(Br)C(Br)c1cccc([N+](=O)[O-])c1` (configuration not stated) here?
**A.** -26.6% (active)

**Q.** How did the growth turn out when `COc1cc(/C=C2\C(=O)Nc3ccccc32)cc(OC)c1O` was run?
**A.** 61.6%

**Q.** With `O=c1ccc2ccccc2o1` as the molecule, how does the growth read?
**A.** 98%

**Q.** Which growth does the source give for `Cc1nc(-c2ccccc2)cc2c(O)c(C(=O)N/N=C/Cc3ccccc3)[nH]c(=O)c12` here?
**A.** 106%

**Q.** How did the growth turn out when `CN1CCc2cccc3c2C1Cc1ccc(O)c(O)c1-3` (configuration not stated) was run?
**A.** 70.7%

**Q.** For `COc1cccc(C2C3=C(COC3=O)N(CCO)c3cc4c(cc32)CCC4)c1` (configuration not stated), which growth is on record?
**A.** 2.3% (active)

**Q.** Which growth does the source give for `COc1cc(CNCCCN2C(=O)c3ccc4c5c(ccc(c35)C2=O)C(=O)N(CCCNCc2cc(OC)c(OC)c(OC)c2)C4=O)cc(OC)c1OC` here?
**A.** -29.4% (active)

**Q.** For `O=C1C=CC(=O)N1CCCCCCCCCCN1C(=O)C=CC1=O`, which growth is on record?
**A.** 92.4%

**Q.** For `CCCCC/C=C\C/C=C/CCCCCCCCNC(=O)Nc1ccc([N+](=O)[O-])cc1`, which growth is on record?
**A.** 78%

**Q.** `Clc1ccc(C2=NN(c3ccccc3)[C@H](c3cn(-c4ccccc4)nc3-c3ccccc3)C2)cc1` was tested. Which growth did it give?
**A.** 103%

**Q.** With `OB(O)c1ccccc1` as the molecule, how does the growth read?
**A.** 102%

**Q.** Which growth does the source give for `COc1cccc2c(=O)c3c(sc12)c(NCCN(C)C)nc1ccccc13` here?
**A.** 16.5%

**Q.** `O=C(N/N=C/c1ccc(F)cc1)c1[nH]c2ccc(I)cc2c1-c1ccccc1` was tested. Which growth did it give?
**A.** 18.7%

**Q.** Which growth does the source give for `COc1ccc(-c2nc3sc(C)cn3c2/C=C/C(=O)c2cc(OC)c(OC)c(OC)c2)cc1` here?
**A.** 48.1%
